According to PubChem BioAssay (EPA / NIEHS):
Values joined by “and” are separate entries in the source; they are usually repeats but may differ in a detail not shown here. Equal entries are not always repeated. Results filed as inconclusive are left out. Where a structure was tested more than once in an assay, its records may differ in their call. Active and inactive are the calls of the source. How the source made its calls: active means hit-call score of the fitted dose curve at least 0.9, where 1 is the maximum; inconclusive means response in the unintended direction; inactive means score below 0.9.

What was measured:
[1] = biological target: Peroxisome proliferator-activated receptor gamma (Homo sapiens) (UniProt P37231); assay: ATG_hPPARg_XSP1: Attagene TRANS-FACTORIAL Multi-Species (XSP1) HepG2 Assay for human Peroxisome Proliferator-activated Receptor gamma (PPARg) (AID 2283800)
Method in brief: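 HepG2 cells transiently transfected with GAL4-UAS reporter units carrying chimeric NR-Gal4 proteins; 3 nM 6-alpha-fluorotestosterone present. After 24 h dosing, reporter mRNA quantified by RT-PCR and capillary electrophoresis; gain of signal relative to DMSO.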

[2] = test system: zebrafish Peroxisome Proliferator-activated Receptor gamma (PPARg), gene 557037; assay: ATG_zfPPARg_XSP1: Attagene TRANS-FACTORIAL Multi-Species (XSP1) HepG2 Assay for zebrafish Peroxisome Proliferator-activated Receptor gamma (PPARg) (AID 2283801)
Method in brief: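 HepG2 cells transiently transfected with GAL4-UAS reporter units including a zebrafish PPARg–GAL4 chimera, dosed 24 h with 3 nM 6-alpha-fluorotestosterone present. Reporter mRNA quantified by RT-PCR, FAM labelling, HpaI digestion and capillary electrophoresis; induction versus DMSO.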

[3] = biological target: mouse Peroxisome Proliferator-activated Receptor gamma (PPARg), Pparg (gene 19016) (UniProt P37238); assay: ATG_mPPARg_XSP1: Attagene TRANS-FACTORIAL Multi-Species (XSP1) HepG2 Assay for mouse Peroxisome Proliferator-activated Receptor gamma (PPARg) (AID 2283802)
Method in brief: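 HepG2 cells transiently transfected with GAL4-UAS reporter units driven by mouse PPARg–GAL4 chimera; 3 nM 6-alpha-fluorotestosterone present. After 24 h dosing, reporter mRNA quantified by RT-PCR, fluorescent labelling and capillary electrophoresis; gain of signal versus DMSO.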

[4] = biological target: Nuclear receptor subfamily 1 group I member 2 (Mus musculus) (UniProt O54915); assay: ATG_mPXR_XSP1: Attagene TRANS-FACTORIAL Multi-Species (XSP1) HepG2 Assay for mouse Pregnane X Receptor (PXR) (AID 2283803)
Method in brief: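 Transiently transfected HepG2 cells expressing a receptor-Gal4 chimera drive a GAL4-UAS reporter; 3 nM 6-alpha-fluorotestosterone included. Reporter mRNA read 24 h post-dose by RT-PCR and capillary electrophoresis; gain of signal relative to DMSO.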

[5] = biological target: frog Thyroid hormone Receptor alpha (TRa), thra-a (gene 397942) (UniProt P15204); assay: ATG_frTRa_XSP1: Attagene TRANS-FACTORIAL Multi-Species (XSP1) HepG2 Assay for frog Thyroid hormone Receptor alpha (TRa) (AID 2283804)
Method in brief: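 HepG2 cells transiently transfected with frog TRa-GAL4 chimeric reporter units, dosed 24 hr with 3 nM 6-alpha-fluorotestosterone present; reporter mRNA quantified by RT-PCR, fluorescent labelling and capillary electrophoresis, gain of signal versus DMSO.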

[6] = biological target: human Thyroid hormone Receptor alpha (TRa), THRA (gene 7067) (UniProt P10827); assay: ATG_hTRa_XSP1: Attagene TRANS-FACTORIAL Multi-Species (XSP1) HepG2 Assay for human Thyroid hormone Receptor alpha (TRa) (AID 2283805)
Method in brief: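 HepG2 cells transiently transfected with GAL4-UAS reporter units expressing chimeric NR-Gal4 proteins, dosed 24 hours with 3 nM 6-alpha-fluorotestosterone present. Reporter mRNA measured by RT-PCR and capillary electrophoresis; gain of signal fitted versus DMSO.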

[7] = test system: turtle Thyroid Hormone Receptor, alpha (TRa), gene 101949057; assay: ATG_trTRa_XSP1: Attagene TRANS-FACTORIAL Multi-Species (XSP1) HepG2 Assay for turtle Thyroid Hormone Receptor, alpha (TRa) (AID 2283806)
Method in brief: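 HepG2 cells transiently transfected with GAL4-UAS reporter units and chimeric receptor-Gal4 constructs, with 3 nM 6-alpha-fluorotestosterone present. Reporter mRNA was quantified 24 h after dosing by RT-PCR, 6-FAM labelling and capillary electrophoresis; gain of signal versus DMSO.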

[8] = biological target: zebrafish Thyroid Hormone Receptor alpha (TRa), thraa (gene 30670) (UniProt Q98867); assay: ATG_zfTRa_XSP1: Attagene TRANS-FACTORIAL Multi-Species (XSP1) HepG2 Assay for zebrafish Thyroid Hormone Receptor alpha (TRa) (AID 2283807)
Method in brief: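 HepG2 cells transiently transfected with GAL4-UAS reporter units including a zebrafish TRa–Gal4 chimera, dosed 24 h with 3 nM 6-alpha-fluorotestosterone present. Reporter mRNA quantified by RT-PCR and capillary electrophoresis; gain versus DMSO.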

[9] = biological target: human Thyroid hormone Receptor beta (TRb), THRB (gene 7068) (UniProt P10828); assay: ATG_hTRb_XSP1: Attagene TRANS-FACTORIAL Multi-Species (XSP1) HepG2 Assay for human Thyroid hormone Receptor beta (TRb) (AID 2283808)
Method in brief: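 HepG2 cells transiently transfected with reporter units driving GAL4-UAS reporters for chimeric NR-Gal4 proteins; 24 h chemical exposure with 3 nM 6-alpha-fluorotestosterone present. Reporter mRNA quantified by RT-PCR and capillary electrophoresis, gain of signal versus DMSO.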

[10] = biological target: zebrafish Thyroid Hormone Receptor beta (TRb), thrb (gene 30607) (UniProt Q9PVE4); assay: ATG_zfTRb_XSP1: Attagene TRANS-FACTORIAL Multi-Species (XSP1) HepG2 Assay for zebrafish Thyroid Hormone Receptor beta (TRb) (AID 2283809)
Method in brief: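 HepG2 cells transiently transfected with multiplexed GAL4-UAS reporter units expressing chimeric zebrafish TRb–Gal4. Dosed 24 h with 3 nM 6-alpha-fluorotestosterone present; reporter mRNA measured by RT-PCR, HpaI digestion and capillary electrophoresis; gain of signal versus DMSO.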

[11] = ATG_XTT_Cytotoxicity_XSP1: Cytotoxicity Assessment in the Attagene TRANS-FACTORIAL Multi-Species (XSP1) HepG2 Assay (AID 2283810)
Method in brief: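 XTT viability readout taken at 24 hours post-dosing in HepG2 liver cells co-treated with 3 nM 6-alpha-fluorotestosterone. Signal loss relative to DMSO controls reflects cytotoxicity.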

[12] = test system: turtle Estrogen Receptor (ERa), gene 101933533; assay: ATG_trERa_XSP2: Attagene TRANS-FACTORIAL Multi-Species (XSP2) HepG2 Assay for turtle Estrogen Receptor (ERa) (AID 2283812);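 further: human HepG2 liver cells transiently expressing turtle ERa-Gal4 chimeric receptor; actives raise reporter signal above DMSO so AC50 reflects agonist activity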
Method in brief: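 HepG2 cells transiently transfected with GAL4-UAS reporter units expressing turtle ERa-Gal4 chimera. Reporter mRNA measured after 24 h dosing by RT-PCR, fluorescent labelling and capillary electrophoresis; gain of signal fitted versus DMSO.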

[13] = biological target: GAL4 Transcription Factor (Internal Marker), GAL4 (gene 855828) (UniProt P04386); assay: ATG_GAL4_XSP2: Attagene TRANS-FACTORIAL Multi-Species (XSP2) HepG2 Assay for GAL4 Transcription Factor (Internal Marker) (AID 2283814);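 further: GAL4 reporter mRNA background control in MRTU transfected cells not a receptor target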
Method in brief: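 HepG2 cells transiently transfected with GAL4-UAS reporter units, stimulated with 3 nM 6-alpha-fluorotestosterone plus 1.5 nM norgestrel, dosed 24 h. Reporter mRNA by RT-PCR/capillary electrophoresis; gain-of-signal fit versus DMSO, background control.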

[14] = test system: turtle Androgen Receptor (AR), gene 101947425; assay: ATG_trAR_XSP2: Attagene TRANS-FACTORIAL Multi-Species (XSP2) HepG2 Assay for turtle Androgen Receptor (AR) (AID 2283815)
Method in brief: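 HepG2 cells transiently transfected with GAL4-UAS reporter units for chimeric NR-Gal4 receptors; 24 h dosing in presence of 3 nM 6-alpha-fluorotestosterone and 1.5 nM norgestrel. Reporter mRNA by RT-PCR and capillary electrophoresis, gain of signal versus DMSO.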

[15] = biological target: chicken Estrogen Receptor (ERa), ESR1 (gene 396099) (UniProt P06212); assay: ATG_chERa_XSP2: Attagene TRANS-FACTORIAL Multi-Species (XSP2) HepG2 Assay for chicken Estrogen Receptor (ERa) (AID 2283817);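 further: actives raise reporter signal above DMSO so AC50 reflects ER activation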
Method in brief: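 HepG2 cells transiently transfected with multiplexed GAL4-UAS reporter units expressing chimeric chicken ERa-Gal4; 24 h compound exposure. Reporter mRNA measured by RT-PCR with 6-FAM labelling, HpaI digestion and capillary electrophoresis; gain-of-signal fitted versus DMSO.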

[16] = test system: zebrafish Estrogen Receptor (ER2a), gene 317734; assay: ATG_zfER2a_XSP2: Attagene TRANS-FACTORIAL Multi-Species (XSP2) HepG2 Assay for zebrafish Estrogen Receptor (ER2a) (AID 2283818);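 further: hits raise reporter mRNA so AC50 reflects activation of zebrafish ER2a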
Method in brief: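 HepG2 cells transiently transfected with GAL4-UAS reporter units and chimeric zebrafish ER2a-Gal4, exposed 24 h; medium contains 3 nM 6-alpha-fluorotestosterone and 1.5 nM norgestrel. Reporter mRNA quantified by RT-PCR, HpaI digestion, capillary electrophoresis; gain versus DMSO.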

[17] = test system: chicken Androgen Receptor (AR), gene 422165; assay: ATG_chAR_XSP2: Attagene TRANS-FACTORIAL Multi-Species (XSP2) HepG2 Assay for chicken Androgen Receptor (AR) (AID 2283819);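 further: hits raise reporter mRNA above DMSO so potency is for activation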
Method in brief: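 HepG2 cells transiently transfected with chicken AR–GAL4 chimeric reporter constructs, stimulated with 3 nM 6-alpha-fluorotestosterone plus 1.5 nM norgestrel, dosed 24 h. Reporter mRNA quantified by RT-PCR and capillary electrophoresis; gain of signal fitted versus DMSO.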

[18] = ATG_M_06_XSP2: Attagene TRANS-FACTORIAL Multi-Species (XSP2) HepG2 Assay for M06 Transcription Factor (Internal Marker) (AID 2283811);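 further: internal background marker reporter mRNA measured by RT-PCR and capillary electrophoresis; hits are increases in signal above the DMSO baseline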
Method in brief: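 HepG2 cells transiently transfected with GAL4-UAS multi-reporter constructs, dosed 24 h with 3 nM 6-alpha-fluorotestosterone plus 1.5 nM norgestrel present to stimulate androgen receptor. Reporter mRNA quantified by RT-PCR, 6-FAM labelling, HpaI digestion and capillary electrophoresis; gain-of-signal fitted versus DMSO baseline.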

[19] = biological target: zebrafish Estrogen Receptor (ER1), esr1 (gene 259252) (UniProt P57717); assay: ATG_zfER1_XSP2: Attagene TRANS-FACTORIAL Multi-Species (XSP2) HepG2 Assay for zebrafish Estrogen Receptor (ER1) (AID 2283816)
Method in brief: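 HepG2 cells transiently transfected with a GAL4-UAS reporter and a chimeric zebrafish ER1-Gal4 construct, dosed 24 h. Reporter mRNA quantified by RT-PCR, labelling, HpaI digestion and capillary electrophoresis, relative to DMSO.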

[20] = biological target: Estrogen receptor beta (Homo sapiens) (UniProt Q92731); assay: ATG_hERb_XSP2: Attagene TRANS-FACTORIAL Multi-Species (XSP2) HepG2 Assay for human Estrogen Receptor (ERb) (AID 2283813);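 further: actives raise reporter mRNA above DMSO so AC50 reflects agonist induction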
Method in brief: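 HepG2 cells transiently transfected with GAL4-UAS reporter units and chimeric human ERb-Gal4, 24 h exposure. Reporter mRNA quantified by RT-PCR with FAM labelling, HpaI digestion and capillary electrophoresis; gain of signal versus DMSO.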

Measured: AC50

zebrafish Estrogen Receptor (ER1), esr1 (gene 259252), sequence (P57717 whole entry, looked up, the tested form may be a part): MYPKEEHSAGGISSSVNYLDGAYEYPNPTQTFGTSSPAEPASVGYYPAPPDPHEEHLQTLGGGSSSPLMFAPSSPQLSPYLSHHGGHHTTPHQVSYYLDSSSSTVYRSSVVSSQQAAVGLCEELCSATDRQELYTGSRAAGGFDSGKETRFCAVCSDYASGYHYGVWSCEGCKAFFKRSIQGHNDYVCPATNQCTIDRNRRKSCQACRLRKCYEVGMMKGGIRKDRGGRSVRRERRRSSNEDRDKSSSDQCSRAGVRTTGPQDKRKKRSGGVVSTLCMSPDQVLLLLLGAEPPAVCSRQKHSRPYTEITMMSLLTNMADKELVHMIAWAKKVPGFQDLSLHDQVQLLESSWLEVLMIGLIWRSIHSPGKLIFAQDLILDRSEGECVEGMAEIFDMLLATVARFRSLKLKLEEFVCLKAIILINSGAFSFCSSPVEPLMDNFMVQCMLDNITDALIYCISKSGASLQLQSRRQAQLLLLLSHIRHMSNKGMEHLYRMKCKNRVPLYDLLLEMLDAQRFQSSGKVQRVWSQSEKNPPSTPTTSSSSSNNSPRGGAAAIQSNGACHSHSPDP
GAL4 Transcription Factor (Internal Marker), GAL4 (gene 855828), sequence (P04386 whole entry, looked up, the tested form may be a part): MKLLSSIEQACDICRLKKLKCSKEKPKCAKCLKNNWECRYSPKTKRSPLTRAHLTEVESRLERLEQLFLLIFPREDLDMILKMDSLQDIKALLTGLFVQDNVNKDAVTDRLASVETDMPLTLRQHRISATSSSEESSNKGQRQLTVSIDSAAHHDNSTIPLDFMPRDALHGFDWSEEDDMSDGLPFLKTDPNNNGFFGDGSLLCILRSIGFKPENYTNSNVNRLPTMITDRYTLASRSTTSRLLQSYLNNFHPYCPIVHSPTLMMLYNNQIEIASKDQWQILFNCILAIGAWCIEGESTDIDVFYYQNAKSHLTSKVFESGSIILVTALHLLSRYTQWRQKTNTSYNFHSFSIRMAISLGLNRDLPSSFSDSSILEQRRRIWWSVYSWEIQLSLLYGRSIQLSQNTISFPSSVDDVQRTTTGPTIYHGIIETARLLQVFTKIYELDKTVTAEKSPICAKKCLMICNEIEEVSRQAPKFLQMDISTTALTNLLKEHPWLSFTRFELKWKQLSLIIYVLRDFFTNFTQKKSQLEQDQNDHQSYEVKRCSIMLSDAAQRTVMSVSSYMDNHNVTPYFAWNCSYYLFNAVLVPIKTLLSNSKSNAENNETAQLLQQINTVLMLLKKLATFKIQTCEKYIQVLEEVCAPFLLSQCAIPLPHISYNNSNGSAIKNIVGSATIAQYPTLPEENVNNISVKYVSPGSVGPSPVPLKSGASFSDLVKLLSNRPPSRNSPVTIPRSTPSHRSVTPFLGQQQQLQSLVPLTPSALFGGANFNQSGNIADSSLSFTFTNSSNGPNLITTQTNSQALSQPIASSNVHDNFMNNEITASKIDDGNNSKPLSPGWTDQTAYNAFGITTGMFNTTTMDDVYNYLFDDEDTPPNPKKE
chicken Estrogen Receptor (ERa), ESR1 (gene 396099), sequence (P06212 whole entry, looked up, the tested form may be a part): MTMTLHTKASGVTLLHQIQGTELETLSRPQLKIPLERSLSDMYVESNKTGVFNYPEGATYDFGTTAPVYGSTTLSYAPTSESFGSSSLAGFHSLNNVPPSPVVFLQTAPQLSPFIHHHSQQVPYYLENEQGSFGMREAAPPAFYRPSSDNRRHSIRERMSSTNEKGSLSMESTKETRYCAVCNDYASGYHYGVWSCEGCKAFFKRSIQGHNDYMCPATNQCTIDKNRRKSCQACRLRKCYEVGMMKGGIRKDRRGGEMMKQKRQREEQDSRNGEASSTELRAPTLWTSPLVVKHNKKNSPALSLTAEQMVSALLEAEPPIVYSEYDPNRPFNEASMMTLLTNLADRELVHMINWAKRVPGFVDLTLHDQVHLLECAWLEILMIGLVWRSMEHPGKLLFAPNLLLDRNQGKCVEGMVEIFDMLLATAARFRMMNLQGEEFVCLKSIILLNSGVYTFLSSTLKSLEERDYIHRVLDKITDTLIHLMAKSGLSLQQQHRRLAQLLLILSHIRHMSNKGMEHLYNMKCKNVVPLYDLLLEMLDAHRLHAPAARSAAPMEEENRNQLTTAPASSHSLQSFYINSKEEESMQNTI
frog Thyroid hormone Receptor alpha (TRa), thra-a (gene 397942), sequence (P15204 whole entry, looked up, the tested form may be a part): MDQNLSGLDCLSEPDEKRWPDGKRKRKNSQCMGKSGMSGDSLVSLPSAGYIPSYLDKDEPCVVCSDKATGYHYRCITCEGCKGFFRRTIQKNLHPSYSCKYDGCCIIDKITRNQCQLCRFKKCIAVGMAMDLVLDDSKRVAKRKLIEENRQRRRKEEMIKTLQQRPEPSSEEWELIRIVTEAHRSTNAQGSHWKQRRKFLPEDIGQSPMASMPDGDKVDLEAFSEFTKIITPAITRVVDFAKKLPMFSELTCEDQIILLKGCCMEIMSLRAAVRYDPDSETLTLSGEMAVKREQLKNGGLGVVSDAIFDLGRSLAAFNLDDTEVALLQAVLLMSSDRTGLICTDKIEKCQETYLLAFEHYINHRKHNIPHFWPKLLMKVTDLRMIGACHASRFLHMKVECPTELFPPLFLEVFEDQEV
Peroxisome proliferator-activated receptor gamma (Homo sapiens), sequence (P37231 whole entry, looked up, the tested form may be a part): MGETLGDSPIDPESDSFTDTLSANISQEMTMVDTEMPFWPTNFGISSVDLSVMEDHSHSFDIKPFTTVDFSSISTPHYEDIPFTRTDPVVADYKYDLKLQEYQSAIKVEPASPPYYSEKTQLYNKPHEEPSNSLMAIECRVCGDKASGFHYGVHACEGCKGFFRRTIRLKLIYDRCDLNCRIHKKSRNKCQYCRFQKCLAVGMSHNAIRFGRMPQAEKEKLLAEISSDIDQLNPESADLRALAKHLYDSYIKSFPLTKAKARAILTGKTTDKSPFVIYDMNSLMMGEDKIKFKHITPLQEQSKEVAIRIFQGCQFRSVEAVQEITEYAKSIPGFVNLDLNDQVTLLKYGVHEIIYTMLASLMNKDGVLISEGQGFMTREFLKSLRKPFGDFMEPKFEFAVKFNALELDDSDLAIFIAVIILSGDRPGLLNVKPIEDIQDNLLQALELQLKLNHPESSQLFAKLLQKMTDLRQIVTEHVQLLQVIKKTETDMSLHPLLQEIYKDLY
Estrogen receptor beta (Homo sapiens), sequence (Q92731 whole entry, looked up, the tested form may be a part): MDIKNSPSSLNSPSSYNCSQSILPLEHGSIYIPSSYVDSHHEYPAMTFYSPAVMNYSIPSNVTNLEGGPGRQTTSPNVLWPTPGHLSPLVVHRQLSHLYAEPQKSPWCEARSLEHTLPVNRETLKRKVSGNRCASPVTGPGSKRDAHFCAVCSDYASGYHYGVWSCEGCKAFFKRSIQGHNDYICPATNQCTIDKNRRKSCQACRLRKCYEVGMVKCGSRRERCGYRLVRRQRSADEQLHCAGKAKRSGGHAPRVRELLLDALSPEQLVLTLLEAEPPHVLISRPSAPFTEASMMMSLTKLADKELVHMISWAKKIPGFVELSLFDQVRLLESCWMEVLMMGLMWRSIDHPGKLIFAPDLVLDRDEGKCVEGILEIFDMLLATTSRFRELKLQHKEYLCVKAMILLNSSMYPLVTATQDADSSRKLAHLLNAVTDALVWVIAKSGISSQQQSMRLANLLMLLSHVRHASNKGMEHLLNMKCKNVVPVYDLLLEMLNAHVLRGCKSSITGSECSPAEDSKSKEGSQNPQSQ
human Thyroid hormone Receptor beta (TRb), THRB (gene 7068), sequence (P10828 whole entry, looked up, the tested form may be a part): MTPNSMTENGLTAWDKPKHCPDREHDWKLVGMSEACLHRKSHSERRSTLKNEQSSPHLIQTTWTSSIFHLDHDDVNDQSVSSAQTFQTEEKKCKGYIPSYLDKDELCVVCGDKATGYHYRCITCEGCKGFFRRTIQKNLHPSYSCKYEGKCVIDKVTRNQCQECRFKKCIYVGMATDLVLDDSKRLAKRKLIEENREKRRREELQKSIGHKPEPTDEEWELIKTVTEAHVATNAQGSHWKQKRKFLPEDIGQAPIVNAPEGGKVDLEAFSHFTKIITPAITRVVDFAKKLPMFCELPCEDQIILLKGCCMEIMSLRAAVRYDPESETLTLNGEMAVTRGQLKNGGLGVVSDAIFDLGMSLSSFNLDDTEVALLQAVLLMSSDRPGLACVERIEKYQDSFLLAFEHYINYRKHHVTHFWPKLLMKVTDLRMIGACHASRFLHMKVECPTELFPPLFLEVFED
Nuclear receptor subfamily 1 group I member 2 (Mus musculus), sequence (O54915 whole entry, looked up, the tested form may be a part): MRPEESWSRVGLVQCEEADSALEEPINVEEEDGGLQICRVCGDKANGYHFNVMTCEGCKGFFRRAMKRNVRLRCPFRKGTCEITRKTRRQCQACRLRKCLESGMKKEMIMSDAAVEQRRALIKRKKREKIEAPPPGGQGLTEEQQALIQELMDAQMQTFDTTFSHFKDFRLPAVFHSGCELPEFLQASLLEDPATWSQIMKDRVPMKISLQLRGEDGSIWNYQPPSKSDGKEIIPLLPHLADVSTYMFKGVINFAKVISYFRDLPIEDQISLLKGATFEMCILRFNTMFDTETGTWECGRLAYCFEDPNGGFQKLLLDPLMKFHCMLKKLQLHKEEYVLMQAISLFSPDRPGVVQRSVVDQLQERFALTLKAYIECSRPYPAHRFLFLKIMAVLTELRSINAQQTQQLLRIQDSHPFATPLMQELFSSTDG
human Thyroid hormone Receptor alpha (TRa), THRA (gene 7067), sequence (P10827 whole entry, looked up, the tested form may be a part): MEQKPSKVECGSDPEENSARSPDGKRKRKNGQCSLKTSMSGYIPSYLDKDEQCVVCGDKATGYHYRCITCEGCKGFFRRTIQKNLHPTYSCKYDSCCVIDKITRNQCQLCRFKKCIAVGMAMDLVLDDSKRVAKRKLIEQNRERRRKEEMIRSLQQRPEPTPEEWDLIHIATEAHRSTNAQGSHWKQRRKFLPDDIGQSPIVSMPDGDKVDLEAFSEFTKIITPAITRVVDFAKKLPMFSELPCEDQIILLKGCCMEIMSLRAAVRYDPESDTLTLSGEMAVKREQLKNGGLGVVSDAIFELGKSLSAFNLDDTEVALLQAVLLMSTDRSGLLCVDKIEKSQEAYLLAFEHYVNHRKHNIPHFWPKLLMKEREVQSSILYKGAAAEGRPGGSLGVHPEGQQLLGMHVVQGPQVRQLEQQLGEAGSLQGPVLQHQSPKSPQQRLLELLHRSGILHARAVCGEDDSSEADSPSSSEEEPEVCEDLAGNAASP

CC1(C)C(C=C(Cl)Cl)C1C(=O)OC(C#N)c1ccc(F)c(Oc2ccccc2)c1 (stereo not given)
active: [1] 11.1 µM | [3] 9.66 µM | [4] 0.436 µM
not listed: [18] | [19] | [20]
inactive: all other assays above

Oc1cc(Cl)ccc1Oc1ccc(Cl)cc1Cl
active: [1] 9.39 µM | [3] 11.1 µM | [4] 14.4 µM | [6] 7.06 µM | [7] 11.1 µM | [8] 14 µM | [11] 100 µM | [13] 15.8 µM | [15] 7.48 µM | [16] 14.1 µM
inactive: [2] | [5] | [9] | [10] | [18] | [12]

CCCN(CCC)c1c([N+](=O)[O-])cc(C(F)(F)F)cc1[N+](=O)[O-]
active: [1] 27.1 µM | [3] 35.1 µM | [4] 2.85 µM
not listed: [5] | [6] | [14] | [17] | [20]
inactive: all other assays above

COP(=S)(OC)Oc1ccc([N+](=O)[O-])cc1
active: [12] 29.6 µM and 23.1 µM | [20] 26.8 µM | [15] 27.7 µM and 20.6 µM | [16] 26.7 µM
inactive: [20] | [13] | [19] | [16]

Oc1ccc(Cl)cc1Cc1ccccc1
active: [3] 10.1 µM
not listed: [1] | [14] | [17] | [19]
inactive: all other assays above

O=C(O)C(F)(F)C(F)(F)C(F)(F)C(F)(F)C(F)(F)C(F)(F)C(F)(F)F
active: [12] 35.5 µM | [20] 38.4 µM | [15] 37.9 µM | [16] 100 µM
inactive: [18] | [17]

O=S(=O)(O)C(F)(F)C(F)(F)C(F)(F)C(F)(F)C(F)(F)C(F)(F)C(F)(F)C(F)(F)F
active: [3] 73.1 µM | [4] 57.9 µM | [8] 140 µM | [11] 154 µM
inactive: [10] | [18] | [12] | [15] | [16] | [17]

O=S1OCC2C(CO1)C1(Cl)C(Cl)=C(Cl)C2(Cl)C1(Cl)Cl (stereo not given)
active: [4] 0.512 µM | [12] 2.06 µM
not listed: [2] | [5] | [13] | [14] | [16] | [17] | [20]
inactive: all other assays above

COP(=S)(OC)Oc1ccc(SC)c(C)c1
active: [1] 22.5 µM | [3] 41.5 µM | [4] 8.91 µM | [12] 5.17 µM | [15] 27.5 µM | [16] 27.8 µM
not listed: [5] | [14] | [17]
inactive: all other assays above

CCOCN(C(=O)CCl)c1c(C)cccc1CC
inactive: [11]
active: [1] 0.727 µM | [3] 1.89 µM | [4] 4 µM

CC(C)(C)C(O)/C(=C\c1ccc(Cl)cc1Cl)n1cncn1 (stereo not given)
inactive: [18] | [12] | [20] | [19] | [15] | [16]
active: [20] 8.38 µM | [15] 16 µM

CCCN(CCOc1c(Cl)cc(Cl)cc1Cl)C(=O)n1ccnc1
active: [1] 33.4 µM | [3] 15.8 µM | [4] 0.11 µM | [11] 100 µM
not listed: [5] | [10] | [13] | [14] | [17]
inactive: all other assays above
